Screening data as filed in PubChem.
HT1080NT lethal – kills 2HG-producing HT-1080-NT fibrosarcoma cells; HT-1080-NT fibrosarcoma viability, CellTiter-Glo ATP luminescence, 48 h; Potency, µM (highest dose often 46.1 µM), usual class: cytotoxic; actives 1.6% (n = 360,000); AID 686970;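 also: NT is the 2HG producing partner of a matched IDH1 knockdown line; nearly all actives have a fitted effect of over 55% in size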
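Compounds were tested in concentration-response format on HT-1080-NT cells for 48 hours at 37 degrees C. Cell viability came from CellTiter-Glo luminescence; curves were classified by r2, response magnitude and activity.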
TDP1 cell noCPT – qHTS for Inhibitors of human tyrosyl-DNA phosphodiesterase 1 (TDP1): qHTS in cells in absence of CPT; DT40 Tdp1-/- hTDP1 cells, no CPT, ATP luminescence, 48 h; actives 15% (n = 420,000); Potency, µM (series often up to 46.2 µM), actives largely listed as inhibitors; also: nearly all actives have a fitted effect of over 55% in size
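Cells were dispensed at 400 per well, compounds added by pin tool, plates incubated ≥48 hr at 37 °C, then CellTiter-Glo added for 30 min at room temperature before luminescence reading. Line: DT40 Tdp1-/- complemented with hTDP1; camptothecin omitted.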
TDP1 cell CPT – growth inhibition of DT40 Tdp1-/-;hTDP1 cells with camptothecin (screen for TDP1 inhibitors); Potency, µM (doses to about 46.2 µM), actives largely listed as inhibitors; AID 686979; chicken DT40 Tdp1-/-;hTDP1 cells + 20 nM CPT, ATP luminescence, 48 h; actives 12% (n = 420,000); also: nearly all actives have a fitted effect of over 55% in size
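Chicken DT40 Tdp1-/- cells stably complemented with human TDP1 were seeded at 400 cells/well in medium containing 20 nM camptothecin, exposed to pin-transferred compounds, and grown at 37 °C for at least 48 hr. Viability was read as ATP luminescence.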
HT1080 IDH1KD tx – toxicity to HT-1080 IDH1 knockdown cells (counter line); Potency, µM (highest dose often 46.1 µM), most hits filed as cytotoxic; HT-1080 IDH1 knockdown viability, ATP luminescence, 48 h; actives 2% (n = 360,000); AID 686971
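CellTiter-Glo luminescence after 48 h compound exposure at 37 degrees C of IDH1-knockdown HT-1080 cells in 5% FBS RPMI. %Activity scaled between DMSO wells and cell-free media wells, with curves fitted and assigned curve classes.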
IL-1B inflam inh – inhibitors of inflammasome signaling (IL-1 beta secretion). actives 4.7% (n = 360,000). activity change, % at 57.5 µM. THP-1 LPS/ATP IL-1B secretion, AlphaLISA, 16 h; stronger effect = lower value; in the data active = activity change below about -50%; inconclusive = mostly about -30% to -49%
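Secreted IL-1B measured by AlphaLISA bead assay after 16 h compound exposure of THP-1 cells; compounds (final up to 57.5 uM) added 1 h before LPS (250 ng/mL) and ATP (1.25 mM) stimulation; lower signal means less secretion.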
A number is an active result; i = inactive; ? = inconclusive; nt = not tested or not shown; [ ] = remark or other dose. Most compounds without a hit are left out; they make up all but 19% or so of the library. Unless noted, calls follow the shape of the dose curve; as a rule, active = well fitted curve in the direction sought with a large enough effect; inconclusive = small, poorly fitted or top-dose-only effect, or another doubt; inactive = no such curve, though single readings can be large; an effect the other way counts as inactive or inconclusive.

SMILES	HT1080NT lethal	TDP1 cell noCPT	TDP1 cell CPT	HT1080 IDH1KD tx	IL-1B inflam inh
CCN1C(=O)C2(Nc3ccccc3-c3nc4ccccc4n32)c2cc(OC)ccc21 (centres undefined)	i	i	i	i	?
COc1ccc(Cn2c(CNS(=O)(=O)c3ccc(C)c(C)c3)nc3cccnc32)cc1	nt	i	i	nt	nt
Cc1nnc2n1N=CC=C(C(C)(C)C)S2	i	i	i	i	i
NC1=NC2(CCCCC2)N(c2cccc(Cl)c2)C(N)=N1	i	0.46µM	10µM	i	i
O=C1NC(=NCc2ccccc2)S/C1=C/c1ccc(O)cc1	?	11.6µM	?	?	-75.9
CCCCc1ccc(C(=O)N/C(=C\c2ccc(C)cc2)C(=O)NC2CCCCC2)cc1	nt	14.6µM	9.2µM	nt	nt
CN(C)CCCN(C(=O)c1ccc(S(=O)(=O)N2CCOCC2)cc1)c1nc2cc3c(cc2s1)OCO3	i	i	i	i	i
Cc1nn(-c2cc(N3CCCCCC3)ccc2[N+](=O)[O-])c(=O)c2ccccc12	i	i	i	i	i
CN(C)c1cccc(C(=O)NCc2ccc3c(c2)OCO3)c1	i	i	i	i	i
Cn1c(C2=C(O)CN(c3ccccc3)C2=N)nc2ccccc21	i	i	i	i	i
COc1ccccc1-c1cncnc1NCc1cccnc1	nt	i	i	nt	nt
CSc1ccc(CCNC(=O)CN2C(=O)COc3ccc(S(=O)(=O)N4CCCC4)cc32)cc1	nt	?	23µM	nt	nt
CCN(CC)Cc1c(O)ccc2c(=O)c(-c3ccc(Cl)cc3)coc12	i	i	?	i	i
O=C(COC(=O)C1(c2ccc(F)cc2)CCCC1)NCc1ccc2c(c1)OCO2	i	?	?	i	i
CC(=O)Nc1ccc(C2C(=O)c3ccccc3C2=O)cc1	i	?	i	i	i
O=C1CCCc2[nH]c3cccc(/C(=C/c4ccccc4)c4ccccc4)c3c21	i	18µM	?	i	i
c1ccc(N2CCN(c3cnc4ccccc4n3)CC2)cc1	i	?	?	i	i
CC(=O)Nc1ccc(Nc2nc(-c3ccccc3)nc3ccccc23)cc1	i	23.1µM	18.4µM	i	?
CCOc1ccc2nc(NC(=O)c3cc(=O)c4cc(C)cc(C)c4o3)sc2c1	nt	i	i	nt	nt
O=C(COC(=O)CC1CCCC1)Nc1ccc(Cl)cn1	i	i	i	i	i
C=CC[C@@H](CC(=O)NCCO)C(=O)NC[C@H](OC(=O)[C@@H](CC=C)Cc1ccc(F)cc1)c1ccccc1	i	11.6µM	14.6µM	i	i
CCCCNS(=O)(=O)c1cccc(NC(=O)[C@H]2C[C@H](O)[C@@H](CO)O2)c1	i	i	i	i	i
C/C=C1\NC(=O)[C@H](CC(N)=O)N(C)C(=O)C([C@@H](C)O)NC(=O)C(CCCc2ccc(OC)cc2)NC(=O)[C@H](C(C)C)NC(=O)/C(=C\C)NC(=O)[C@H](O)[C@@H](C[C@@H](O)CCCCCCC)NC(=O)[C@H](C)NC(=O)CN(C)C(=O)[C@H](CCC(N)=O)NC1=O (some centres undefined)	i	8.2µM	7.31µM	?	i
C=CC[C@H](CC(=O)N(CCO)Cc1ccccc1)C(=O)N[C@H](C)COC(=O)[C@@H](CC=C)CC(=O)OC(C)(C)C	i	18.4µM	?	i	i
Cc1cc2ccccn2c1C(=O)c1ccc(C#N)cc1	i	23µM	?	i	i
SMILES	HT1080NT lethal	TDP1 cell noCPT	TDP1 cell CPT	HT1080 IDH1KD tx	IL-1B inflam inh
CN(C)CCNC(=O)Cn1ccc2cc(S(=O)(=O)N3CCCCC3)ccc21	i	i	i	i	i
COc1cc2nc(N3CCN(C)CC3)nc(NC3CCN(C)CC3)c2cc1OC	i	11µM	8.9µM	i	nt
Cc1cc(/N=C/C=C2/N(C)c3ccccc3C2(C)C)n(CCC#N)n1	i	6.5µM	8.2µM	?	?
Cc1nc(N)sc1-c1csc(Nc2ncccn2)n1	?	18µM	16µM	21µM	-81
O=C(O)c1cccc(S(=O)(=O)Nc2ccc([N+](=O)[O-])cc2O)c1	i	i	i	i	i
CC(=O)c1c(C)oc2ccc(N(C(C)=O)S(=O)(=O)c3cccc4cccnc34)cc12	?	4.1µM	2.1µM	26µM	i
COc1cccc(Cn2c(=O)c(-c3cccs3)nc3cnc(N4CCNCC4)nc32)c1	nt	18µM	?	nt	nt
CCNc1ccc(C(=O)OCC)cc1NC(=O)c1cccc(N(C)C)c1	1.8µM	2.6µM	3.3µM	?	i
CNC(=S)N/N=C/c1ccc(-c2ccc(Cl)c([N+](=O)[O-])c2)o1	i	9.2µM	8.2µM	i	-54
